Where “and” joins values, the source holds several entries; their conditions need not be identical. Identical values can stand only once. This is part of a sample that, as a whole, favours compounds with a hit. Of some 83,000 tested, about 20% had one in any assay.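 Cell lines were cultured in 96-well plates, exposed to a single compound concentration, and assessed for percent growth 48 hours later.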 A number with no mark means an inactive call. Calls of active or inactive are those of the source. How the source made its calls: active means growth percent below 10; inactive means the rest. Starred links: 1 amine or outer side, 2 acyl side, 3 side chain; linkers in the order of their positions; H or OH if unused. Positions of bridges follow the written chain, without caps; N, C: chain ends. Non-standard residues stand in square brackets, D forms with d. Residues, ends and D or L forms follow the SMILES beside them. Chains are numbered I, II in the order given. Actinocin(9to1) = Cc1c2oc3c(C)ccc(C(=O)[*:1])c3nc-2c(C(=O)[*:2])c(N)c1=O; aThr = C[C@H](O)[C@H](N)C(=O)O; NMeV = CN[C@H](C(=O)O)C(C)C; Sar = CNCC(=O)O
Columns and labels:
Assay in all cases: NCI-60 one-dose screen, 48 h (100 = growth as untreated, 0 = no growth, -100 = all killed)
[1] = system: NCI-H23 lung
[2] = system: NCI-H226 lung
[3] = system: NCI-H322M lung
[4] = system: HOP-62 NSCLC
[5] = system: NCI-H460 lung
[6] = system: HOP-92 NSCLC
[7] = system: NCI-H522 lung
[8] = system: A549/ATCC NSCLC
[9] = system: 786-0 renal
[10] = system: COLO 205 colon

For `O=C(/C(=C/c1ccccc1)CBr)c1ccccc1`, the growth ([1]; 10 µM) was 73.1%, the growth ([2]; 10 µM) was 93% and the growth ([3]; 10 µM) was 90.4%. It also gave a growth ([4]; 10 µM) of 109%, a growth ([5]; 10 µM) of 86.4% and a growth ([6]; 10 µM) of 86.3%. The growth ([7]; 10 µM) was 55.8%, the growth ([8]; 10 µM) was 90.1% and the growth ([9]; 10 µM) was 94.5%. For the same compound, the growth ([10]; 10 µM) was 92.6%.
Compound `CN1CCN(c2ccc3nc(-c4ccc5nc(-c6ccc(O)cc6)[nH]c5c4)[nH]c3c2)CC1` has a growth ([1]; 10 µM) of 74%, a growth ([2]; 10 µM) of 88.5% and a growth ([3]; 10 µM) of 106%. It also gave a growth ([4]; 10 µM) of 95.8%, a growth ([5]; 10 µM) of 107% and a growth ([6]; 10 µM) of 42.1%. It also gave a growth ([7]; 10 µM) of 47%, a growth ([8]; 10 µM) of 62.1% and a growth ([9]; 10 µM) of 87.2%. The growth ([10]; 10 µM) was 72%.
With `CSc1ccc2c(c1)C(N1CCN(C)CC1)Cc1ccccc1S2` (configuration not stated) the growth ([1]; 10 µM) was 56%, the growth ([2]; 10 µM) was 55.3% and the growth ([5]; 10 µM) was 29%. The growth ([6]; 10 µM) was 5.58% (active), the growth ([8]; 10 µM) was 52.7% and the growth ([9]; 10 µM) was 53.6%. For the same compound, the growth ([10]; 10 µM) was -75.1% (active).
For `CN(C)CCC(=O)c1c[nH]c2ccccc12`, the growth ([1]; 10 µM) was 110%, the growth ([2]; 10 µM) was 105% and the growth ([3]; 10 µM) was 94%. The growth ([4]; 10 µM) was 94.4%, the growth ([5]; 10 µM) was 113% and the growth ([7]; 10 µM) was 91.8%. It also gave a growth ([8]; 10 µM) of 110%, a growth ([9]; 10 µM) of 98.8% and a growth ([10]; 10 µM) of 111%.
In the case of `BrC/C=C/C[P+](c1ccccc1)(c1ccccc1)c1ccccc1`, the growth ([1]; 10 µM) is reported as 84.2%, the growth ([2]; 10 µM) is reported as 76.2% and the growth ([3]; 10 µM) is reported as 96.5%. For the same compound, the growth ([4]; 10 µM) was 27.4%, the growth ([5]; 10 µM) was 57.4% and the growth ([6]; 10 µM) was 60.4%. The growth ([7]; 10 µM) was 40%, the growth ([8]; 10 µM) was 44% and the growth ([9]; 10 µM) was 46.2%. It also gave a growth ([10]; 10 µM) of 16.5%.
`N#C/C(=C1C=C/C(=N\O)C(Cl)=C\1)c1ccccc1` gave a growth ([1]; 10 µM) of 82.8%, a growth ([2]; 10 µM) of 87.8% and a growth ([3]; 10 µM) of 55.3%. It also gave a growth ([4]; 10 µM) of 33.2%, a growth ([5]; 10 µM) of 14.3% and a growth ([6]; 10 µM) of 38.3%. The growth ([8]; 10 µM) was 31.2%, the growth ([9]; 10 µM) was 43% and the growth ([10]; 10 µM) was 38.3%.
In the case of `COc1cc(C(C)(C)C)cc(OC)c1C(O)(c1c(OC)cc(C(C)(C)C)cc1OC)c1c(OC)cc(C(C)(C)C)cc1OC`, the growth ([1]; 10 µM) is reported as -51.2% (active), the growth ([2]; 10 µM) is reported as -65.7% (active) and the growth ([3]; 10 µM) is reported as -68.6% (active). For the same compound, the growth ([4]; 10 µM) was -95.3% (active), the growth ([5]; 10 µM) was -82.1% (active) and the growth ([6]; 10 µM) was -66.2% (active). The growth ([7]; 10 µM) was -56.4% (active), the growth ([8]; 10 µM) was -54.4% (active) and the growth ([9]; 10 µM) was -96.6% (active). The growth ([10]; 10 µM) was -89.2% (active).
In the case of `O=c1[nH]cc(F)c(=O)[nH]1`, the growth ([1]; 10 µM) is reported as 55% and 55.2%, the growth ([1]; 25 µM) is reported as 39% and the growth ([1]; 50 µM) is reported as 41.6%. For the same compound, the growth ([2]; 10 µM) was 85.2% and 94.1%, the growth ([2]; 25 µM) was 69.5% and the growth ([3]; 10 µM) was 62.5% and 58.5%. The growth ([3]; 25 µM) was 59.5%, the growth ([3]; 50 µM) was 48.6% and the growth ([4]; 10 µM) was 46.6% and 82.3%. The growth ([4]; 25 µM) was 47.8%, the growth ([4]; 50 µM) was 42.4% and the growth ([5]; 10 µM) was 16% and 20%. For the same compound, the growth ([5]; 25 µM) was 13%, the growth ([5]; 50 µM) was 13.9% and the growth ([6]; 10 µM) was 87.3% and 49.3%. The growth ([6]; 25 µM) was 50.6%, the growth ([6]; 50 µM) was 75.7% and the growth ([7]; 10 µM) was 62.1% and 62.2%. The growth ([7]; 25 µM) was 58%, the growth ([8]; 10 µM) was -11.5% (active) and the growth ([8]; 25 µM) was 34.2%. For the same compound, the growth ([8]; 50 µM) was 31.2%, the growth ([9]; 10 µM) was 64.2% and 62.2% and the growth ([9]; 25 µM) was 48.7%. For the same compound, the growth ([9]; 50 µM) was 59%, the growth ([10]; 10 µM) was 51.4% and 39.4% and the growth ([10]; 25 µM) was 40.2%. The growth ([10]; 50 µM) was 33.5%.
`CCCCCCCCCCCCCCCCCN` was tested, and the growth ([1]; 10 µM) was 106%, the growth ([2]; 10 µM) was 111% and the growth ([3]; 10 µM) was 110%. For the same compound, the growth ([4]; 10 µM) was 87.7%, the growth ([5]; 10 µM) was 102% and the growth ([6]; 10 µM) was 67%. The growth ([7]; 10 µM) was 101%, the growth ([8]; 10 µM) was 105% and the growth ([9]; 10 µM) was 105%. The growth ([10]; 10 µM) was 99.8%.
`Cc1cc(NCCCN(C)C)c2ccc3c(ccc4c(NCCCN(C)C)cc(C)nc43)c2n1` was tested, and the growth ([1]; 10 µM) was -45.2% (active), the growth ([2]; 10 µM) was -56.6% (active) and the growth ([3]; 10 µM) was -40.7% (active). For the same compound, the growth ([4]; 10 µM) was -22.3% (active), the growth ([5]; 10 µM) was -77.7% (active) and the growth ([6]; 10 µM) was -51.2% (active). The growth ([7]; 10 µM) was -72.8% (active), the growth ([8]; 10 µM) was -22.4% (active) and the growth ([9]; 10 µM) was -35.2% (active). For the same compound, the growth ([10]; 10 µM) was -82.8% (active).
With `Cc1cnc(/C=N\NC(N)=S)c2cccc(N)c12` the growth ([1]; 10 µM) was 7.29% (active), the growth ([2]; 10 µM) was 4.78% (active) and the growth ([3]; 10 µM) was -21.9% (active). The growth ([4]; 10 µM) was 11.3%, the growth ([5]; 10 µM) was 1.79% (active) and the growth ([7]; 10 µM) was -1.74% (active). The growth ([8]; 10 µM) was 11.6%, the growth ([9]; 10 µM) was 6.81% (active) and the growth ([10]; 10 µM) was 15.1%.
In the case of `S=c1[nH]nc(Cc2ccccc2)c(=S)[nH]1`, the growth ([1]; 10 µM) is reported as 92.5%, the growth ([2]; 10 µM) is reported as 103% and the growth ([3]; 10 µM) is reported as 97.7%. For the same compound, the growth ([4]; 10 µM) was 97.7%, the growth ([5]; 10 µM) was 104% and the growth ([6]; 10 µM) was 100%. The growth ([7]; 10 µM) was 88%, the growth ([8]; 10 µM) was 94.7% and the growth ([9]; 10 µM) was 106%. It also gave a growth ([10]; 10 µM) of 106%.
In the case of `Nc1ccc2cc(Br)c3ccccc3c2c1`, the growth ([1]; 10 µM) is reported as 69.5%, the growth ([2]; 10 µM) is reported as 59.4% and the growth ([3]; 10 µM) is reported as 64.7%. The growth ([4]; 10 µM) was 80.9%, the growth ([5]; 10 µM) was 54.1% and the growth ([6]; 10 µM) was 75.3%. It also gave a growth ([7]; 10 µM) of 86.9%, a growth ([8]; 10 µM) of 63% and a growth ([9]; 10 µM) of 54.8%. It also gave a growth ([10]; 10 µM) of 115%.
With `Cc1c2oc3c(C)ccc(C(=O)N[C@@H]4C(=O)N[C@H](C(C)C)C(=O)N5CCC[C@H]5C(=O)N(C)CC(=O)N(C)[C@@H](C(C)C)C(=O)O[C@H]4C)c3nc-2c(C(=O)N[C@@H]2C(=O)N[C@H](C(C)C)C(=O)N3CCC[C@H]3C(=O)N(C)CC(=O)N(C)[C@@H](C(C)C)C(=O)O[C@H]2C)c(N)c1=O` (I: [aThr][dV]P[Sar][NMeV] / II: [aThr][dV]P[Sar][NMeV]; ester I:1-I:C, II:1-II:C; linker I:N-II:N via Actinocin(9to1)) the growth ([1]; 0.0025 µM) was 53.2%, the growth ([1]; 10 µM) was -50.9% (active) and the growth ([2]; 0.0025 µM) was 57.3%. For the same compound, the growth ([2]; 10 µM) was -12.4% (active), the growth ([3]; 0.0025 µM) was 64.7% and the growth ([3]; 10 µM) was 7.68% (active). The growth ([4]; 0.0025 µM) was 41.2%, the growth ([4]; 10 µM) was -16.9% (active) and the growth ([5]; 0.0025 µM) was 16.7%. The growth ([5]; 10 µM) was -22.4% (active), the growth ([6]; 0.0025 µM) was 50.7% and the growth ([6]; 10 µM) was -16.3% (active). For the same compound, the growth ([7]; 0.0025 µM) was 33.9%, the growth ([7]; 10 µM) was -38.4% (active) and the growth ([8]; 0.0025 µM) was 36.8%. For the same compound, the growth ([8]; 10 µM) was -38.9% (active), the growth ([9]; 0.0025 µM) was 41.8% and the growth ([9]; 10 µM) was -3.24% (active). For the same compound, the growth ([10]; 0.0025 µM) was 44.2% and the growth ([10]; 10 µM) was -56.7% (active).
